# Shown are actives, neighbours in structure and some others; about 5.7% of the full set was active somewhere.
# KB-3-1 cytotox – qHTS assay for MDR1-selective chemotherapeutics: Primary screen using the parental adenocarcinoma cell KB-3-1 | KB-3-1 viability, CellTiter-Glo ATP luminescence, 72 h | Potency, µM (series often up to 46.1 µM), usual class: cytotoxic | hit rate 1.4% among 400,000; note: potency is the fitted concentration of half-maximal effect; nearly all actives have a fitted effect of over 60% in size
#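 Cytotoxicity measured as CellTiter-Glo luminescence after 72 h at 37 C. Compound titrations were pinned onto drug-naive KB-3-1 parental adenocarcinoma cells grown in DMEM with 10% FBS, and normalized data fitted to concentration-response curves.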
# Nrf2 inh – Nrf2 qHTS screen for inhibitors; AID 504444, 2011; Potency, µM (series often up to 46 µM), for inactives: at the highest dose activity change, negative = inhibition, actives largely listed as inhibitors; A549 ARE-Fluc reporter, luciferase luminescence, 18-24 h; hit rate 2.1% among 360,000; note: potency is the fitted concentration of half-maximal effect; nearly all actives have a fitted effect of over 60% in size
#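 In this cell-based qHTS, ARE-driven firefly luciferase in A549 cells reports Nrf2 activity; the luminescent signal after BugLite lysis is the measured value, with a prior CellTiter-Fluor read for cell health.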
# A549 viability – Nrf2 qHTS screen for inhibitors: counterscreen for cytotoxicity | A549 ARE-Fluc cells, CellTiter-Fluor viability, 18-24 h | Potency, µM (top dose mostly 46 µM), for inactives: at the highest dose activity change, negative = cytotoxicity, usual class: inhibitors | hit rate 0.16% among 390,000 | AID 504648, 2011; note: potency is the fitted concentration of half-maximal effect
#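 A549 ARE_Fluc cells in 5% FBS OPTI-MEM were exposed to compounds in concentration-response for 18-24 h at 37 deg C. Viability was read by CellTiter-Fluor fluorescence (Ex 405/Em 525) after 30 min, before the luciferase read.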
# PI4K2A block – qHTS for small molecular inhibitors of PI4K2A; Phosphatidylinositol 4-kinase type 2-alpha (Homo sapiens), Q9BTU6; purified PI4K2A, ADP-Glo luminescence, 1 h; stronger effect = lower value; activity change, negative = inhibition, % at 76.9 µM; hit rate 0.13% among 420,000; AID 1346378, 2018; in the data active = activity change below about -50%; inconclusive = mostly about -30% to -49%;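 note: -100% = wells without enzyme as full effect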
# Target sequence (Q9BTU6 whole entry, looked up): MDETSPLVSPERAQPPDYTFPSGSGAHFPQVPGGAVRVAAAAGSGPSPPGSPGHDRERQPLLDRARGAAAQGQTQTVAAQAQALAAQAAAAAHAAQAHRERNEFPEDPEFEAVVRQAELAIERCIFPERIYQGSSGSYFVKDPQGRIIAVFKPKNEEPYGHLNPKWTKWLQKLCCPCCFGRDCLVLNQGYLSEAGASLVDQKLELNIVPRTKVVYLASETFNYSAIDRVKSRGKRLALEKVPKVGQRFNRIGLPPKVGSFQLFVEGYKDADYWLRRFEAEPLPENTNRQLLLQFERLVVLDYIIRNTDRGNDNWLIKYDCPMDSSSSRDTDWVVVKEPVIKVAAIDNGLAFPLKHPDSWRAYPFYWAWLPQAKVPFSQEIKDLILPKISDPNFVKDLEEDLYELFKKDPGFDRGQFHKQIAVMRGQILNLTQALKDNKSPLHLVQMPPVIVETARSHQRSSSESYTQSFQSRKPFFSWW
#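 In this quantitative HTS, ADP production by PI4K2A was quantified luminescently after 1 h at ambient temperature; 100 microM adenosine served as plate-quality control.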
# KB-V1 MDR tox – qHTS assay for MDR1-selective chemotherapeutics: Primary screen using the drug-selected MDR subline cells KB-V1; hit rate 3.4% among 400,000; KB-V1 MDR cells viability, CellTiter-Glo, 72 h; Potency, µM (highest dose often 46.1 µM), usual class: cytotoxic; AID 1347076, 2019; note: potency is the fitted concentration of half-maximal effect; nearly all actives have a fitted effect of over 60% in size
#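 Drug-selected KB-V1 cells, grown in DMEM lacking phenol red with 10% FBS, receive compound titrations; after three days at 37 degrees C, surviving cell ATP is quantified by CellTiter-Glo luminescence and responses normalized and curve-fitted.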
# Giardia killer – Small Molecules that selectively kill Giardia lamblia: qHTS | Giardia lamblia trophozoite viability | activity change, % at 7.66 µM, hits read low | hit rate 0.15% among 340,000 | AID 540267, 2011; in the data active = activity change below about -80%; inconclusive = between about -30% and that limit;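 note: parasites exposed to compound for two days anaerobically before the ATP read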
#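 Giardia trophozoites, 100 cells per well, were exposed to compounds for 48 hrs at 37 deg C under anaerobic conditions; viability was then read as ATP content by bioluminescence after 15-30 min at room temperature.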
# An asterisk follows results filed as active; i = inactive; ? = inconclusive; . = not tested or not shown. Unless noted, calls come from the whole dose curve; as a rule, active = well fitted curve in the direction sought with a large enough effect; inconclusive = small, poorly fitted or top-dose-only effect, or another doubt; inactive = no such curve, though single readings can be large; an effect the other way counts as inactive or inconclusive. Unless noted, % is set by controls: 0 for no effect and ±100 for the full control effect.
SMILES,KB-3-1 cytotox,Nrf2 inh,A549 viability,PI4K2A block,KB-V1 MDR tox,Giardia killer
CCOc1ccccc1NC(=O)Cn1nnc(C(=O)NCc2ccc3c(c2)OCO3)c1N,9.2µM*,0%,1%,-7,?,-2
CCOc1ccc(OCC)c(-c2c(=O)n(OCc3ccccc3Br)c3ccccc3[n+]2[O-])c1,i,.,-3%,-2,i,12
COc1ccc(CC2CCN(c3ncnc4sccc34)CC2)cc1,.,.,.,-1,.,.
CCOc1ccc(-n2c(SCC(=O)c3ccccc3Cl)nnc2-c2ccncc2)cc1,.,.,.,-2,.,.
CCOC(=O)[C@@]12CN(C(=O)OC(C)(C)C)CC=C1N(Cc1ccc(OC)cc1)C(=O)[C@H]2CC(=O)NCc1cccc(C(F)(F)F)c1,.,.,.,0,.,.
CC(C)NC(=O)C1CCN(C(=O)c2cc3sccc3n2Cc2ccc(F)cc2)CC1,18µM*,15µM*,?,-4,6.5µM*,2
COc1ccc(/C=N\NC(=O)c2ccccc2Br)cc1COc1ccccc1,i,?,-18%,-3,i,8
O=C(Nc1cccnc1Cl)c1ccc(S(=O)(=O)N2CCCCCC2)cc1,i,.,2%,2,9.2µM*,-12
Cn1c(SCC(=O)N/N=C/c2ccc([N+](=O)[O-])s2)nnc1-c1ccccc1,21µM*,21µM*,?,3,?,-6
CCCc1c(-c2cccc(Br)c2)ncn1Cc1ccccc1OC,?,.,.,0,18µM*,.
Cc1ccc(-c2csc(NC(=O)c3ccc(C)o3)n2)cc1,i,-6%,-2%,1,i,7
CC(C)(C)n1nnnc1C(c1cccs1)N(Cc1cccnc1)Cc1ccco1 (stereo not drawn),i,0%,-7%,-2,?,5
NNC(=O)/C(=N/Nc1ccccc1)S(=O)(=O)c1ccc(Cl)cc1,18µM*,-21%,-14%,-2,i,7
COc1cccc(C2c3c(ncn(-c4cccc(C)c4)c3=N)Oc3ccc4ccccc4c32)c1 (stereo not drawn),.,4%,-2%,.,.,.
CCc1ccc(N(C(=O)c2snc(C(N)=O)c2N)C(C(=O)NC2CCCC2)c2ccco2)cc1 (stereo not drawn),?,-15%,2%,0,23µM*,-14
CN(C)S(=O)(=O)N1CCC(n2c(C(F)(F)F)nc3cccnc32)CC1,i,?,22%,-1,?,.
CC1CCc2c(sc3nc(SCC(=O)NCc4ccco4)nc(N)c23)C1 (stereo not drawn),?,.,-3%,-1,13µM*,-2
COC(=O)[C@]12C[C@H](CC(=O)NCC34CC5CC(CC(C5)C3)C4)C(=O)N(Cc3cccc4ccccc34)C1=C[C@H](C(C)C)O[C@@H]2C1CC1,.,.,.,-3,.,.
CC(=O)c1ccc(NC(=O)N2CCN(c3cccc(Cl)c3)CC2)cc1,i,9.2µM*,-7%,8,23µM*,-4
O=Cc1ccc(O)c(O)c1O,.,.,.,-3,.,.
COCc1nnc(NC(=O)c2ccc(S(=O)(=O)N3CCCc4ccccc43)cc2)o1,?,-86%,?,-1,?,6
CSc1ncccc1C(=O)Nc1cccc(S(=O)(=O)N(C)c2ccccc2)c1,?,12µM*,-20%,2,i,-19
O=C(COC(=O)c1ccccc1O)Nc1ccc(N2CCOCC2)cc1,i,5%,-1%,-2,i,-30
O=C(Nc1cccc(S(=O)(=O)N2CCCCCC2)c1)c1cc(=O)c2ccccc2o1,i,18µM*,-14%,-4,?,5
CCCCCCCCNS(=O)(=O)/C=C/c1ccccc1CNC(=O)OC(C)(C)C,.,.,.,-4,.,.
SMILES,KB-3-1 cytotox,Nrf2 inh,A549 viability,PI4K2A block,KB-V1 MDR tox,Giardia killer
COc1ccc2nc(Nc3nc(CSc4ccc(C)cc4)cc(=O)[nH]3)nc(C)c2c1,?,?,-18%,-1,i,-3
CN(C)c1ccc(C=c2c3ccccc3n3c2c2ccccc2[n+]3C)cc1,5.2µM*,8.2µM*,?,-26,?,7
O=C1NC(=S)S/C1=C\C=C\c1ccc([N+](=O)[O-])o1,?,?,?,-14,4.1µM*,-86*
COC(=O)[C@@H]1[C@H](O[Si](C)(C)C(C)(C)C)C2OC2C[C@H]1S(=O)(=O)c1ccccc1 (stereo partly drawn),.,.,.,-6,.,.
COc1ccccc1/C=C/C(=O)Nc1ccc2c(c1)OCCO2,5.2µM*,?,-16%,-3,21µM*,-11
Cc1noc(/C=C/c2cccnc2)c1[N+](=O)[O-],21µM*,18µM*,?,2,i,?
COc1cc(OC)c2c(-c3cccc(-c4ccc(OC)c(F)c4)c3)cc(=O)oc2c1,0.92µM*,?,-5%,-4,i,-21
COc1ccc(-c2cc(C(=O)N(C)CC(=O)Nc3ccccc3C(F)(F)F)c3ccccc3n2)cc1OC,i,?,-11%,-4,i,8
O=C(CSc1nc2ccccc2[nH]1)c1ccc2c(c1)OCO2,i,6%,3%,3,18µM*,12
COC(=O)[C@]12C[C@H](CC(=O)N3CCSCC3)C(=O)N(Cc3ccc4c(c3)OCO4)C1=C[C@H](C(C)C)O[C@@H]2C1CC1,.,.,.,-2,.,.
Cc1sc(NC(=O)c2ccco2)c(C(Nc2ccccn2)c2ccccc2)c1C (stereo not drawn),i,21µM*,-6%,3,i,-28
CCCCNC(=O)c1sc(=S)n(-c2ccccc2OC)c1N,i,-12%,6%,3,21µM*,-16
O=C(Nc1nnc(C(F)(F)F)s1)c1ccc(Br)s1,4.6µM*,?,-6%,7,2.9µM*,2
O=C(Cn1ncc2c3ccccc3n(Cc3cccc(Cl)c3)c2c1=O)Nc1ccc(F)cc1F,i,7%,3%,-5,i,.
N#CC1(NC(=O)CSc2nc3ccc([N+](=O)[O-])cc3s2)CCCCC1,i,-18%,-13%,9,?,7
CCOC(=O)c1c(-c2cccs2)csc1NC(=O)C(C)(C)C,i,?,-10%,6,15µM*,8
CC1CCN(S(=O)(=O)c2ccc3c4c2CC(=O)N4CC(C)S3)CC1 (stereo not drawn),i,21µM*,-8%,-4,i,17
CCc1ccccc1NC(=O)Cn1nc2c3cc(F)ccc3n(Cc3cccc(C)c3)cc-2c1=O,i,20%,6%,-7,i,.
